Structures are written as SMILES. Results filed as inconclusive are left out. Where a call stands in place of a potency, no number is given. Calls of active or inactive are those of the source. Calls come from the whole dose curve; as a rule, active = well fitted cell-killing curve with a large enough effect in the repeat runs; inconclusive = weak or mixed curves, or effect the other way; inactive = flat fitted curve, though single readings scatter.

The test is described as follows: cAMP Responsive Elements (CRE) small molecule antagonists, cell-based qHTS assay: qHTS cell viability counter screen (AID 2060913). Note: nearly all actives have a fitted effect of over 40% in size. To be noted: CRE-bla HEK293T viability, CellTiter-Glo luminescence, 5 h; series mostly up to 92.4 µM. From the text:
U.S. Tox21 Program National Center for Advancing Translational Sciences [NCATS] Division of Preclinical Innovation [DPI] U.S. Environmental Protection Agency [EPA] National Institutes of Environmental Health Sciences [NIEHS] National Toxicology Program [NTP] U.S. Food and Drug Administration [FDA] Tox21 Assay Overview: CREB (cyclic-AMP Responsive Element Binding Protein) is a cellular transcription factor. It binds to certain DNA sequences called cAMP Responsive Elements (CRE) and regulates the transcription of the genes. […] This cell line can be used to find agonists/antagonists of the cyclic AMP signaling pathway. The activation of the report gene under culture conditions can be detected by fluorescence intensity. This cell line has been used to screen the Tox21 10K compound library to identify agonists that induce oxidative stress. The cytotoxicity of the Tox21 compound library against the CRE-bla cell line was tested in parallel by measuring the cell viability using CellTiter-Glo assay (Promega, Madison, WI) in the same wells.
Tox21 Assay Protocol Summary: CRE-bla Hek 293T cells were suspended in assay medium (DMEM containing 10% dialyzed FBS, 0.1 mM NEAA, 1 mM sodium pyruvate and 25 mM HEPES) and dispensed at 2,000 cells/4 uL /well into 1536-well black wall/clear bottom plates using a Multidrop Combi (ThermoFisher Scientific, Waltham, MA) dispenser. After the assay plates were incubated at 37 C/5% CO2 for 18 hrs, 23 nL of compounds dissolved in DMSO, positive controls or DMSO only was transferred to the assay plate by a pintool workstation (Kalypsys, San Diego, CA), followed by addition of 1 uL of 1.25uM NKH477 (0.25 uM as final concentration) in assay medium using a Flying Reagent Dispenser (Aurora Discovery, San Diego, CA). The plates were incubated at 37 C and 5% CO2 for 3 hrs. Then 1 uL of LiveBLAzer B/G FRET substrate (Invitrogen, Carlsbad, CA) was added to each well using Bioraptr Flying Reagent Dispenser (FRD, Aurora Discovery, San Diego, CA). The plates were incubated at room temperature for 2 h, then fluorescence intensities were measured using an Envision plate reader (PerkinElmer, Shelton, CT) at Excitation 405nm, Emission 460nm and 530nm. The % activity was determined from the ratio of 460nm/530nm. For cell viability readout that measures cytotoxicity, 4 uL /well of CellTiter-Glo reagent was added into the assay plates using Bioraptr FRD. After 30 min incubation at room temperature, the luminescence intensity in the assay plates was measured using a ViewLux (PerkinElmer, Shelton, CT) plate reader.
For `COC(=O)CCCCCCCCC(=O)OC`, the Potency entry was “inactive”.

Consider `CC(=O)Nc1c(I)c(NC(C)=O)c(I)c(C(=O)O)c1I`, for which the Potency result is “inactive”.

In the case of `F[B-](F)(F)F`, the Potency result is “inactive”.

For the compound `CCCCCCCCCCCCOC(=O)c1ccc(O)cc1`, the Potency entry was “inactive”.

Consider `Clc1ccc2c(c1)C(N1CCNCC1)=Nc1ccccc1O2`, for which the Potency result is “inactive”.

As for `COc1ccc2[nH]cc(CCNC(C)=O)c2c1`, the Potency entry is “inactive”.

For `CN1CCCN=C1COC(=O)C(O)(c1ccccc1)C1CCCCC1` (stereo not given), the Potency result is “inactive”.

Regarding `CC(=O)CC(C)=O`, the Potency result was “inactive”.

On to `CCCC(=O)Nc1ccc(O)c(C(C)=O)c1`, for which the Potency result is “inactive”.

Take `COc1ccc(C(=O)/C(Br)=C\C(=O)O)cc1`: the Potency result is “inactive”.

Consider `Oc1cc(O)c(Cl)cc1Cl`, for which the Potency entry is “inactive”.

`CN(C)CCCCCCN(C)C`: the Potency result was “inactive”.

`CCCCC(CC)COC(=O)CC#N` (stereo not given): the Potency entry is “inactive”.

Regarding `CC(COc1ccccc1)NC(C)C(O)c1ccc(O)cc1` (stereo not given), the Potency entry is “inactive”.

With `CCCCC(CC)COC(=O)c1ccccc1O` (stereo not given), the Potency entry was “inactive”.

Regarding `CC(C(=O)O)c1cccc(Oc2ccccc2)c1` (stereo not given), the Potency result is “inactive”.

On to `O=C(Oc1ccccc1)c1ccc(O)cc1`, for which the Potency entry was “inactive”.

As for `CC(C)CC(=O)O`, the Potency result is “inactive”.

As for `CC(=O)Nc1cccc(N)c1`, the Potency entry was “inactive”.

Regarding `Oc1ccc2cc(SSc3ccc4cc(O)ccc4c3)ccc2c1`, the Potency entry is “inactive”.

Consider `CC(C)=CC(=O)O`, for which the Potency result is “inactive”.

Consider `C/C=C/C=C/COC(=O)C(C)C`, for which the Potency entry was “inactive”.

As to `O=C(O)c1ccccc1C(c1ccc(O)cc1)c1ccc(O)cc1`, the Potency entry was “inactive”.

For `C[Si]1(C)O[Si](C)(C)O[Si](C)(C)O1`, the Potency entry was “inactive”.

As to `CC(C)C1=CC2=CC[C@@H]3[C@](C)(CCC[C@@]3(C)C(=O)O)[C@H]2CC1`, the Potency entry is “inactive”.

For `O=C1NS(=O)(=O)c2ccccc21`, the Potency entry is “inactive”.

Turning to `CCNc1nc(NC(C)CC)nc(OC)n1` (stereo not given), the Potency entry was “inactive”.

As to `CN1C(=O)N(C)C(O)C1O` (stereo not given), the Potency result is “inactive”.

For the compound `CC(C)(C)c1cc(C=O)cc(C(C)(C)C)c1O`, the Potency entry was “inactive”.

Take `C(=C\c1ccccc1)/c1ccccc1`: the Potency entry was “inactive”.

As to `CN(C)C(=O)CNC(=O)Cc1ccccc1`, the Potency result is “inactive”.

With `CC(C)CCCCOC(=O)c1ccccc1C(=O)OCCCCC(C)C`, the Potency entry was “inactive”.

Turning to `Cn1ccc2cc3c(cc21)CCN3C(=O)Nc1cccnc1`, the viability change, negative = cytotoxic was -0.701% [at 18.9 µM] (inactive).

For the compound `NCCNCCN`, the Potency entry is “inactive”.

`FC(F)(F)C(F)(F)C(F)(F)C(F)(F)C(F)(F)C(F)(F)CCI`: the Potency result is “inactive”.

`COC(=O)c1ccc2cc(C(=O)OC)ccc2c1`: the viability change, negative = cytotoxic was 9.85% [at 18.9 µM] (inactive).

On to `O=C1Nc2ccc([N+](=O)[O-])cc2C1=O`, for which the Potency result was “inactive”.

As for `CCCCCOC(=O)Nc1nc(=O)n([C@@H]2O[C@H](C)[C@@H](O)[C@H]2O)cc1F`, the Potency entry is “inactive”.

`Cc1ccc(N(CC2=NCCN2)c2cccc(O)c2)cc1`: the Potency result is “inactive”.

`CCC(=O)OC/C=C(\C)CCC=C(C)C`: the Potency result is “inactive”.

The record behind these values is PubChem BioAssay (Tox21).
